Compound activity deposited in PubChem by National Center for Advancing Translational Sciences (NCATS).
SMN2 splice up: increases expression of the SMN2 splice variant. HEK293 SMN2-luciferase splicing reporter, luminescence, 30-36 h. Potency, µM (top dose mostly 46.1 µM), for the others: at the top dose activity change, positive = activation, most hits filed as activators. 210,000 tested, 2.8% active; also: % of control where 0% means no effect; nearly all actives have a fitted effect of over 55% in size
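HEK293 cells carry an SMN2 minigene-luciferase reporter in which exon 7 inclusion puts luciferase in frame. Cells were seeded at 2000 cells/well, attached for 10-12 hours, then exposed to compounds for 30-36 hours at 37C before ONE-Glo luminescence.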
Rab9 promoter act: activators of Rab9 promoter; Huh7 Rab9 promoter-luciferase reporter, luminescence, 24 h; Potency, µM (series often up to 9.22 µM), inactives show top-dose activation, negative = inhibition, most hits filed as activators; 320,000 tested, 2.8% active; AID 485297; also: % of control where 0% means no effect; nearly all actives have a fitted effect of over 60% in size
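Measured in stably transfected Huh7 cells bearing a Rab9 promoter–luciferase construct: 24 h compound treatment at 37 °C, followed by luminescence detection.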
ELG1 genotoxic: induces genotoxicity in HEK293T cells with luciferase-tagged ELG1 | HEK293T ELG1-luciferase reporter, luminescence, 16 h | AID 504466 | 330,000 tested, 1.3% active | Potency, µM (doses to about 46 µM), for the others: at the highest dose activity change, positive = activation, usual class: activators; also: % of control where 0% means no effect; nearly all actives have a fitted effect of over 60% in size
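Luminescence read-out: rising ELG1-luciferase signal, reflecting elevated ELG1 protein under genetic stress, flags genotoxic compounds. Cells were treated for 16 hr at 37 °C before ONE-Glo detection.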
NPC1 promoter act: activators of NPC1 promoter. Huh7 NPC1 promoter luciferase reporter, 24 h. 320,000 tested, 2.4% active. AID 485313. Potency, µM (top dose mostly 9.22 µM), for inactives: top-dose activation, usual class: activators; also: % of control where 0% means no effect; nearly all actives have a fitted effect of over 60% in size
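Huh7 cells stably carrying NPC1 promoter–luciferase, plated in Opti-MEM with 10% FBS for 2 h, were exposed to compound in DMSO for 24 h at 37 °C; luciferase reagent was added for 10 min and luminescence read.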
FLuc counter: inhibits or activates purified firefly luciferase, miR-21 counter-screen. P08659. Potency, µM (titrated, usually from 57.5 µM), inactives show at the highest dose activity change, negative = inhibition, actives largely listed as inhibitors. purified FLuc, Km substrates, luminescence inhibition. 360,000 tested, 6.9% active;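 also: plate controls were vehicle for no effect and reference inhibitor for full effect; nearly all actives have a fitted effect of over 55% in size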
Target sequence (P08659 whole entry, looked up): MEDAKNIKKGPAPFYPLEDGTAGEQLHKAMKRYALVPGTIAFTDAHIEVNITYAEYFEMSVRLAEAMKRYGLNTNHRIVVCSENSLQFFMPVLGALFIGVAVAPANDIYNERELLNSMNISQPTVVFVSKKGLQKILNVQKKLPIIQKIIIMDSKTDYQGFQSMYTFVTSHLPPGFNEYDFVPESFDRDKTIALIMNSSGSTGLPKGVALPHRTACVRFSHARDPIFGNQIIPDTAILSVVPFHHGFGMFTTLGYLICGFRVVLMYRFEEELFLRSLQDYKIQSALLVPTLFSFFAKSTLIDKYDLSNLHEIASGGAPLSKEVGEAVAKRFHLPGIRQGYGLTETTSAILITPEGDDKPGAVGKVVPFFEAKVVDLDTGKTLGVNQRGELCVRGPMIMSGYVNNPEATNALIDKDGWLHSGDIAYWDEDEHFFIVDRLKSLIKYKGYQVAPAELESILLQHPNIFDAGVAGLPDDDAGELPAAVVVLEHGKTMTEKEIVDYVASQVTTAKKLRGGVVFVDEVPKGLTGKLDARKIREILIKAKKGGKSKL
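Purified P. pyralis luciferase (10nM final) with 10uM D-luciferin and 10uM ATP (Km levels) in 50mM Tris acetate pH 7.5, 10mM Mg acetate, 0.01% Tween-20, 0.05% BSA; qHTS 6-point titration, ~60 µM downward; luminescence read.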
Starred values were filed as active, the others as inactive; u = inconclusive; x = not tested or not shown; [ ] = dose if it differs, or a comment. An excerpt weighted towards active compounds, which were near 7.4% of everything screened. Calls follow the shape of the dose curve; as a rule, active = well fitted curve in the direction sought with a large enough effect; inconclusive = small, poorly fitted or top-dose-only effect, or another doubt; inactive = no such curve, though single readings can be large; an effect the other way counts as inactive or inconclusive. Potency is read from the fitted curve at half-maximal effect.

SMILES	SMN2 splice up	Rab9 promoter act	ELG1 genotoxic	NPC1 promoter act	FLuc counter
COC(=O)/C(=C/c1c[nH]c2ccccc12)[N+](=O)[O-]	x	12%	-2%	5%	19µM*
O=C(Nc1ccc(OC(F)(F)F)cc1)c1ccc2ccccc2n1	-43%	6%	1%	1%	u
Cc1ccc2cc(CCNC(=O)c3cccs3)c(=O)[nH]c2c1	10µM*	u	u	3.2µM*	11µM*
CCC(=O)N1CCc2cc(Br)cc(S(=O)(=O)N3CCN(c4ccccc4OC)CC3)c21	2%	x	x	x	-3%
N#C/C(=C\c1ccc(-c2ccc(C(=O)O)cc2)o1)C(=O)NCC1CCCO1 (stereo not given)	u	24%	6%	u	u
CCC(CC)C(=O)Nc1nnc(SCc2cc(=O)c3ccccc3[nH]2)s1	x	x	x	x	-8%
Cc1ccc(CNC(=O)c2cc3c(=O)n4cccc(C)c4nc3s2)cc1	17%	x	x	x	-1%
CC1=C(C(=O)Nc2cccc(Cl)c2C)C2(CCCCCC2)OC1=O	x	x	x	x	3%
CN(C)c1ccc(CNC(=O)c2ccc3c(c2)N(C)C(=O)C2CCCCN32)cc1 (stereo not given)	x	x	x	x	3%
COc1cccc(C(=O)Nc2ccc3c(c2)OCO3)c1OC	x	1.6µM*	u	1.4µM*	9.5µM*
O=C1C=C(Nc2ccccc2)C(=O)c2ccccc21	13µM*	1µM*	7%	1.8µM*	3.4µM*
O=Cc1ccccc1OCc1ccc2c(c1)OCO2	x	12%	13µM*	13%	1.3µM*
Cc1ccc(C(=O)Nc2nnc(SCc3cc(=O)n4ccc(C)cc4n3)s2)cc1	x	x	x	x	-13%
CC(=O)n1cc(/C=N/NC(=O)c2ccc([N+](=O)[O-])cc2)c2ccccc21	x	11%	3%	6%	6.7µM*
O=S(=O)(c1ccc(Br)cc1)N1CCN(S(=O)(=O)c2ccc(Br)cc2)CC1	-10%[9.22 µM]	x	x	x	x
COc1ccc2nc(NC(=O)CCNC(=O)c3ccccc3Cl)sc2c1	16µM*	30%	10%	16%	19µM*
O=C(NCc1cccnc1)c1nn(-c2ccc(F)cc2)nc1CO	-37%	x	x	x	-8%
CC(C)(C)c1ccc(-c2nnc(SCCN3C(=O)c4ccccc4C3=O)o2)cc1	9%	-2%	-3%	0%	15µM*
CCCOC(=O)CSc1nnc2ccc3ccccc3n12	x	x	x	x	9.5µM*
CC(C)Oc1cccc(C2NC(=O)c3ccccc3O2)c1 (stereo not given)	x	3%	4%	5%	17µM*
O=c1ccc2[n+]([O-])c3ccc(O)cc3oc-2c1	x	0%	-10%	2%	15µM*
COc1cc2c(C#N)c(N3CCOCC3)nc(N)c2c(N)n1	37%	-8%	18%	-2%	u
Cc1ccc(C(=O)Nc2ccc3c(c2)OCO3)cc1NC(=O)c1ccco1	u	u	10%	18%	u
O=C(Nc1nccs1)Oc1ccccc1	-1%	-5%	0%	1%	-4%
COc1ccc(-c2noc(Cc3cccs3)n2)cc1	17%	2.8µM*	u	u	5.4µM*
SMILES	SMN2 splice up	Rab9 promoter act	ELG1 genotoxic	NPC1 promoter act	FLuc counter
COC(=O)c1ccccc1NC(=O)c1ccc(-c2cccc(Cl)c2)o1	10µM*	19%	u	u	3%
CCOc1ccc(C(CC(=O)Nc2cc(C)c(Cl)cc2OC)N2Cc3ccccc3C2=O)cc1OC (stereo not given)	x	x	x	x	-13%
COc1ccc(C(=O)COC(=O)c2ccco2)cc1	12%	3%	u	u	1.1µM*
COc1ccc(-n2nc(C(=O)NCC(=O)N3CCCCCC3)c3ccccc3c2=O)c(OC)c1	x	14%	u	12%	2.4µM*
COc1cc(OC)c(OC)cc1/C=C/c1cc(C(=O)O)c2ccccc2n1	-8%	-8%	3%	-1%	11µM*
NC(N)=Nc1nc(CSCC/C(N)=N\S(N)(=O)=O)cs1	7%	x	x	x	x
O=S(=O)(NCCc1nnc2ccc(SCc3ccccc3Cl)nn12)c1ccccc1	x	x	x	x	-14%
Cc1ccc(S(=O)(=O)NCCc2nnc3ccc(SCC(=O)Nc4ccc(OC(F)(F)F)cc4)nn23)cc1	x	x	x	x	5%
Cc1c2ccccc2c(C)c2c1ccc1ccccc12	3%	u	18µM*	22%	13µM*
Cc1ccc(C(=O)O/N=C/C2=C(Cl)c3ccccc3CC2)cc1	-18%	1%	0%	-3%	24µM*
COc1ccc2nc(NC3=NCCC3)sc2c1	u	3.2µM*	u	3.5µM*	12µM*
CC(C)(C)OC(=O)N1CCC(c2c(C(=O)N3CCN(c4ncccn4)CC3)cnn2-c2ccc(F)cc2)CC1	x	x	x	x	-3%
C/C(=N\NC(=O)c1ccc(C(=O)N/N=C(\C)c2ccco2)o1)c1ccco1	x	-1%	-4%	-3%	u
O=C(O)c1ccc(-c2nc(-c3ccccc3)cs2)cc1	10µM*	1µM*	7%	1.4µM*	6µM*
Cc1ccc(-c2csc(=Nc3ccc(F)cc3)n2Cc2ccc3c(c2)OCO3)cc1C	9%	x	x	x	-17%
Cc1cccc(NC(=O)c2ccc(C(=O)c3ccccc3)cc2)n1	x	u	21µM*	u	9.5µM*
CC(C)(C)c1ccc(S(=O)(=O)/C=C/C#N)cc1	-87%	-43%[46.1 µM]	x	-38%[46.1 µM]	x
Cc1ccc(C)c(CN2C(=O)c3ccccc3S(=O)c3ccc(C(=O)NCCc4ccc(Cl)cc4)cc32)c1 (stereo not given)	10%	x	x	x	-4%
CCN(CC)CCn1c(-c2ccccc2)nc2c(NCCO)nc(C)nc21	2%	x	x	x	x
O=C(C[N+]12CN3CN(CN(C3)C1)C2)c1ccc(-c2ccccc2)cc1	-6%[9.22 µM]	x	x	x	x
CC1=CC(=O)OC1Cc1ccc2ccccc2n1 (stereo not given)	6%	x	x	x	x
N/C(=N\OC(=O)c1cccc2ccccc12)c1ccccn1	x	u	10µM*	u	1.2µM*
c1cn2c(Nc3ccc4c(c3)OCCO4)c(-c3ccc(N4CCOCC4)cc3)nc2cn1	x	21%	u	26%	2.7µM*
COc1cc(C(=O)Nc2cc(C)ccn2)cc(OC)c1OC	23%	-2%	0%	-2%	-8%
CCOCCCn1c(SCc2nc3ccccc3s2)nc2ccccc2c1=O	-109%	16%	-8%	15%	17µM*
SMILES	SMN2 splice up	Rab9 promoter act	ELG1 genotoxic	NPC1 promoter act	FLuc counter
O=C(O)c1cccc(CSc2n[nH]c(-c3ccc(Cl)cc3Cl)n2)c1	3%	-1%	7%	-2%	27µM*
COc1ccc(NC(=O)CSc2nc3c([nH]c4ccccc43)c(=O)n2-c2ccccc2)c(OC)c1	x	x	x	x	1%
O=C(Nc1nc2c(s1)CCCC2)c1cccnc1	x	u	2.1µM*	2.5µM*	12µM*
CCCc1nnc(NC(=O)Cc2coc3c(C)c(C)ccc23)s1	9%	x	x	x	1%
CC(C)(C)c1cc(N2CCOCC2)n2ncc(-c3ccc(Cl)cc3)c2n1	x	12%	1%	-4%	u
COc1ccc2c(c1)C(=O)[C@@H](OC(=O)Nc1cc(OC)c(OC)c(OC)c1)[C@H](c1ccc(OC)c(Br)c1)O2	-30%	x	x	x	x
NCCCCCCN	-6%	x	x	x	x
COc1ccccc1Oc1coc2cc(OCC(N)=O)ccc2c1=O	x	1%	0%	1%	0%
